The results in this text go back to PubChem BioAssay AID886 (National Center for Advancing Translational Sciences (NCATS), 2007).

Several values for one entry are separate records, joined by “and”; a condition that tells them apart may be missing. Equal entries are not always repeated. The campaign covered roughly 73,000 compounds. About 2,500 (3.4%) were called active. Roughly 7% stayed inconclusive and do not appear here. This is one part of a sample in which actives are shown more often than they occur. Calls follow the shape of the dose curve; as a rule, active = well fitted inhibition curve with a large enough effect; inconclusive = small, poorly fitted or top-dose-only effect; inactive = no such curve, though single readings can be large or run the other way. A structure can be active in one record and inactive in another.
% is scaled to controls: 0 for no effect and ±100 for the full control effect; potency is read from the fitted curve at half-maximal effect.

Sequence of 3-hydroxyacyl-CoA dehydrogenase type-2 (Homo sapiens) (Q99714 whole entry, looked up): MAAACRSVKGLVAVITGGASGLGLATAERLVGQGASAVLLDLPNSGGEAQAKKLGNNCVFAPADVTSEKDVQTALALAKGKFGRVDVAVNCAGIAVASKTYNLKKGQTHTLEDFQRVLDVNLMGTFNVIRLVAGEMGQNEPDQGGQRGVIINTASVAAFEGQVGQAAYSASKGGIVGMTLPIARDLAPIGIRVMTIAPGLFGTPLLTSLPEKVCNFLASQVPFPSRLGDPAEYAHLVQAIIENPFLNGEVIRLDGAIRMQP
Sequence of 3-hydroxyacyl-CoA dehydrogenase type-2 (Homo sapiens) (Q99714 whole entry, looked up): as above

For the assay, the target named is 3-hydroxyacyl-CoA dehydrogenase type-2 (Homo sapiens) (UniProt Q99714). As to the kind of experiment: qHTS Assay for Inhibitors of HADH2 (Hydroxyacyl-Coenzyme A Dehydrogenase, Type II). Also: nearly all actives have a fitted effect of over 60% in size. The following applies: recombinant HADH2, NADH fluorescence, beta-hydroxybutyryl-CoA; series mostly up to 57.1 µM; activity change, negative = inhibition: at the top concentration. In short, it runs like this:
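20 nM HADH2 + cpd, 15 min RT; add 1 mM NAD+/90 uM beta-hydroxybutyryl-CoA; kinetic fluorescence 360/450 nm, 4 min. Tris-HCl pH 9.0, 0.01% Tween-20.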
For orientation: qHTS replaces the single test concentration by a dilution series.
For the compound `COCCCn1c2nc3ccccc3nc2c2c(=O)n(Cc3ccc(Cl)cc3)c(C)nc21`, the “activity change, negative = inhibition” value is 12% (inactive).
Still for that read-out and setting: to `COCCn1nnnc1C(c1cc2ccc(OC)cc2[nH]c1=O)N1CCc2ccccc2C1` (stereo unspecified) belongs -7.76% (inactive).
On to `CCC1=C/C(=C\c2ccc3c(c2)OCO3)C(=O)S1`, for which the Potency is 31.6 µM (active).
Take `CCCCc1cc(=O)oc2cc(C)cc(OCc3nn[nH]n3)c12`: the Potency is 25.1 µM (active).
For `C=CCOC(=O)COCCC(C)C`, the “activity change, negative = inhibition” value was -9.83% (inactive).
Same read-out and setting: to `Cc1cc(C)cc(N)c1` belongs -4.7% (inactive); to `Cc1ccccc1NC(=O)c1ccccc1`, -21.2% (inactive); to `NS(=O)(=O)c1ccc(CCNC(=O)Nc2ccc(Cl)cc2)cc1`, 16% [at 11.4 µM] (inactive).
Turning to `COC(=O)[C@@]1(Cc2ccc(OC)cc2)[C@H]2c3cc(C(=O)N4CCCC4)n(Cc4ccc(C(F)(F)F)nc4)c3C[C@H]2CN1C(=O)c1ccccc1`, the “activity change, negative = inhibition” value is 3.4% (inactive).
For `O=C(O)COc1c(Cl)cc(Cl)c2cccnc12`, the activity change, negative = inhibition was 7.63% [at 11.4 µM] (inactive).
Still for that read-out and setting: to `C[C@@H]1C[C@H]2[C@@H]3C[C@H](F)C4=CC(=O)C=C[C@@]4(C)[C@]3(F)[C@H](O)C[C@]2(C)[C@@]1(O)C(=O)CO` belongs 1.79% [at 25.6 µM] (inactive); to `CCNCCCNCCCNCCCNCC`, 6.34% (inactive).
As to `O=C(Nc1nc(-c2ccc3c(c2)OCO3)cs1)c1ccncc1`, the “activity change, negative = inhibition” value was 1.46% (inactive).
Same read-out and setting: to `CCCCC(=O)Nc1ccc2c(c1)OCCO2` belongs -4.77% (inactive).
The same measure, in the same setting: the result for `Cc1cccc(NC(=O)CSc2nc3c(c(=O)[nH]2)CCC3)c1C` reads 2.6% (inactive); that for `O=c1cc(-c2ccccc2)nc(N2CCCCC2)[nH]1`, -16.5% (inactive).
Still for that read-out and setting: the result for `COCCNc1cc(-c2c(C)noc2C)ncn1` reads 2.69% (inactive); that for `COc1ccc(-c2nc3cnc(OC)nc3n(Cc3ccc(F)cc3)c2=O)cc1`, 2.45% (inactive); that for `c1ccc(Nc2nc(-c3ccncc3)cs2)nc1`, 4.64% (inactive).
As for `CCCn1c(-c2ccc(F)cc2)nc2c(NC3CCN(Cc4ccccc4)C3)nc(C)nc21` (stereo unspecified), the “activity change, negative = inhibition” value is -21.3% (inactive).
On the same count and under the same terms, to `CO[C@H]1COC(=O)CCC[C@@H](C)[C@H](OC)COC(=O)[C@@H](C)NC(=O)C/C=C\[C@@H]1C` belongs 7.05% [at 11.4 µM] (inactive).
With `CC(=O)/C(=N\N=C(N)N)c1ccccc1`, the activity change, negative = inhibition is 5.03% [at 11.4 µM] (inactive).
Take `Cc1ccnc(N)c1`: the “activity change, negative = inhibition” value is 10.4% (inactive).
`C=CC(=O)c1ccc2ccccc2c1`: the Potency is 20 µM (active).
On to `Oc1c(Cl)cc(Cl)c(Cl)c1Cc1c(O)c(Cl)cc(Cl)c1Cl`, for which the Potency was 7.94 µM (active).
Regarding `Cc1csc(NC(=O)CN2CCCCCC2)n1`, the “activity change, negative = inhibition” value was -0.72% (inactive).
Still for that read-out and setting: the result for `COC(=O)C1(Cc2ccccc2)C=C2C(=C(C)C(=O)C2C)CN1` (stereo unspecified) reads -6.45% (inactive).
Turning to `COC(=O)[C@@]1(Cc2ccc(F)cc2)[C@H]2c3cc(C(=O)N4CCCC4)n(Cc4ccc(OC(F)(F)F)cc4)c3C[C@H]2CN1C(=O)c1ccccc1`, the “activity change, negative = inhibition” value is 19.7% (inactive).
On the same count and under the same terms, the result for `CN1C(=O)c2ccc(NC(=O)C3CCCCC3)cc2C1=O` reads 3.73% (inactive).
Consider `N[C@H](C(=O)O)c1ccc(C(=O)O)c(O)c1`, for which the Potency is 31.6 µM (active).
For the compound `COc1ccc(N2CCN(C(c3cc4ccc(C)cc4[nH]c3=O)c3nnnn3C3CCCC3)CC2)cc1` (stereo unspecified), the “activity change, negative = inhibition” value was 1.4% (inactive).
The same measure, in the same setting: to `COc1ccccc1C(=O)n1nc(-c2ccccc2)nc1N` belongs 0.521% (inactive); to `C[N+](C)(C)CCCCCNCC12CC3CC(CC(C3)C1)C2`, 8.85% (inactive); to `c1ccc2nc(C3=NCCN3)cnc2c1`, -2.79% (inactive).
For `CC(C)=CCC/C(C)=C/CO/N=C1/C[C@@H](O)[C@@H](O)[C@@H]2[C@@H]3C(=O)N(C(C)(C)C)C(=O)[C@H]3CC[C@H]12`, the “activity change, negative = inhibition” value was 2.13% [at 11.4 µM] (inactive).
Still for that read-out and setting: the result for `CCCCCCc1ccc(O)cc1O` reads -15.6% (inactive); that for `CCOC(=O)NCc1ccc2c(c1)OCO2`, 0.436% (inactive); that for `COC(=O)C(C(=O)OC)[C@@H]1CCCC(=O)C1`, 12% [at 11.4 µM] (inactive).
Consider `Cc1csc(NC(=O)NC2(C(F)(F)F)Oc3ccccc3O2)n1`, for which the Potency was 2 µM (active).
As to `O=C(Nc1nncs1)c1ccccc1NS(=O)(=O)c1cccs1`, the Potency is 31.6 µM (active).
Turning to `c1n[nH]c(NCc2ccc3c(c2)OCO3)n1`, the “activity change, negative = inhibition” value is 3.73% (inactive).
With `c1ccc(-n2nnnc2N2CCOCC2)cc1`, the “activity change, negative = inhibition” value was 5.51% (inactive).
The same measure, in the same setting: to `O=c1c2cc3c(=O)n(CC4CCCO4)c(=O)c3cc2c(=O)n1CC1CCCO1` (stereo unspecified) belongs 6.36% (inactive); to `CC1=C(C(=O)OCc2ccccc2)C(c2ccc(C(F)(F)F)cc2)NC(=O)N1CCCCCC(=O)O` (stereo unspecified), 6.51% (inactive).
On the same count and under the same terms, the result for `O=C(CS(=O)(=O)Cc1ccccc1)NCC1CCCO1` (stereo unspecified) reads 3.24% (inactive).
In the case of `COc1ccc(C(=O)Nc2nncs2)c(OC)c1`, the “activity change, negative = inhibition” value was -22.5% (inactive).
On to `N#C/C(=C\c1ccc(O)c(O)c1)C(=O)NCc1ccccc1`, for which the Potency result is “inactive and 15.8 µM (active)”.
Take `C[C@@H](C(=O)Nc1ccc2ccccc2c1)[C@@H]1C[C@@]1(C)[C@@H](NC(=O)c1cccnc1)c1ccccc1`: the “activity change, negative = inhibition” value is 3.59% (inactive).
For the compound `CCn1c(=N)c(C(=O)NCCCOC)cc2c(=O)n3cccc(C)c3nc21`, the Potency was 3.98 µM (active).
As to `O=C(Oc1cccnc1)c1cc2ccccc2oc1=O`, the Potency was 20 µM (active).
Take `Nc1ccc(-c2nnc(-c3ccc(-c4ccccc4)cc3)o2)cc1`: the Potency was 31.6 µM (active).
With `c1coc(-c2nc3nc4ccccc4n3nc2-c2ccco2)c1`, the “activity change, negative = inhibition” value is -23.9% (inactive).
The same measure, in the same setting: to `CC(C)CC1(C(=O)NCc2ccccn2)C=CCN1C(=O)c1ccccc1` (stereo unspecified) belongs 1.17% (inactive); to `Cn1c(=O)c(-c2ccccc2)nc2cnc(N3CCNCC3)nc21`, 7.59% (inactive); to `CN(C)CCSS(=O)(=O)O`, 9.41% [at 11.4 µM] (inactive).
Take `COc1ccc(-c2oc3cc(OC)ccc3c2C(=O)c2ccc(C#N)cc2)cc1`: the “activity change, negative = inhibition” value is 2.77% (inactive).
Turning to `CC(Sc1nc2ccccc2c(=O)n1Cc1ccco1)C(=O)c1ccccc1` (stereo unspecified), the “activity change, negative = inhibition” value is 0.159% (inactive).
Regarding `COc1ccc(OC)c(Nc2nc(-c3ccc(O)c(O)c3)cs2)c1`, the Potency is 0.126 µM (active).
For `CCOC(=O)c1cc2n(c1N)-c1ccccc1C2=O`, the “activity change, negative = inhibition” value is -21.5% (inactive).
Still for that read-out and setting: to `CCn1c(SCC(=O)NCC2CCCO2)nc2cc(S(=O)(=O)N3CCCCC3)ccc21` (stereo unspecified) belongs -5.2% (inactive); to `O=C(CSc1nnc(-c2ccc(NS(=O)(=O)c3ccccc3)cc2)o1)NCC1CCCO1` (stereo unspecified), -10.8% (inactive).
The same measure, in the same setting: the result for `c1ccc2c(Nc3ccncc3)nc(-c3ccoc3)nc2c1` reads -3.7% (inactive).
Regarding `CCOc1ccc2[nH]c(=O)c(C(c3nnnn3CCOC)N3CCOCC3)cc2c1` (stereo unspecified), the Potency was 25.1 µM (active).
In the case of `Cc1ccc(-n2c(N)c(C(=O)N3CCOCC3)sc2=S)c(C)c1`, the Potency is 3.16 µM (active).
With `COc1ccc(-c2nc3cnc(Oc4ccccc4)nc3n(Cc3cccs3)c2=O)cc1`, the “activity change, negative = inhibition” value is 0.264% (inactive).
With `O=c1[nH]c(-c2cccs2)nc2ccccc12`, the “activity change, negative = inhibition” value is -19.2% (inactive).
